Holding throughout (experiment): PBM; 200 nM protein, PBS
Settings in all cases: dsDNA, one strand shown

The target in assay [1] is SHOX (Homo sapiens, UniProt O15266 103-189).
Assay [2] addresses ALX1 (Homo sapiens, UniProt Q15699 118-204, L144V).
Assay [3] deals with ALX3 (Homo sapiens, UniProt O95076 139-225, N203Q).
Assay [4] concerns the target SHOX (Homo sapiens, UniProt O15266 103-189, R173C).
Assay [5] has as its target ALX1 (Homo sapiens, UniProt Q15699 118-204, L144R).
The target in assay [6] is ALX3 (Homo sapiens, UniProt O95076 139-225).
Chain of ALX3 (Homo sapiens, UniProt O95076 139-225) (O95076 139-225): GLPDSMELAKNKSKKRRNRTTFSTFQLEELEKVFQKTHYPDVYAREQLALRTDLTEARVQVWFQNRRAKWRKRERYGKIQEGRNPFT
Assay [7] deals with VAX1 (Homo sapiens, UniProt Q5SQQ9 86-172).
Chain of VAX1 (Homo sapiens, UniProt Q5SQQ9 86-172) (Q5SQQ9 86-172): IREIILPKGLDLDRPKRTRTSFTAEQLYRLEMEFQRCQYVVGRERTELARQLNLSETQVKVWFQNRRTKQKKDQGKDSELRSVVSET
Assay [8] addresses ALX3 (Homo sapiens, UniProt O95076 139-225, L168Q).
The target in assay [9] is ALX3 (Homo sapiens, UniProt O95076 139-225, L168V).
Chain of ALX3 (Homo sapiens, UniProt O95076 139-225, L168V) (O95076 139-225 L168V): as the sequence (O95076 139-225) above, with L30V counted along it
For assay [10], the target named is VAX1 (Homo sapiens, UniProt Q5SQQ9 86-172, T142I).
Chain of VAX1 (Homo sapiens, UniProt Q5SQQ9 86-172, T142I) (Q5SQQ9 86-172 T142I): as the sequence (Q5SQQ9 86-172) above, with T57I counted along it
In assay [11] the target is ALX1 (Homo sapiens, UniProt Q15699 118-204).
Chain of ALX1 (Homo sapiens, UniProt Q15699 118-204) (Q15699 118-204): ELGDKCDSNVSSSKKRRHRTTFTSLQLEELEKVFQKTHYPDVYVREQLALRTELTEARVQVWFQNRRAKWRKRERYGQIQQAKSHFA
Assay [12] concerns the target ALX3 (Homo sapiens, UniProt O95076 139-225, N203S).
Assay [13] concerns the target VAX1 (Homo sapiens, UniProt Q5SQQ9 86-172, K157R).
In assay [14] the target is HOXD13 (Homo sapiens, UniProt P35453 263-343, T313R).
Chain of HOXD13 (Homo sapiens, UniProt P35453 263-343, T313R) (P35453 263-343 T313R): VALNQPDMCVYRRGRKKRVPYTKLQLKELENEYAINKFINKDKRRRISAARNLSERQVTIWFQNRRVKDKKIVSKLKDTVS
The target in assay [15] is HOXD13 (Homo sapiens, UniProt P35453 263-343).
Chain of HOXD13 (Homo sapiens, UniProt P35453 263-343) (P35453 263-343): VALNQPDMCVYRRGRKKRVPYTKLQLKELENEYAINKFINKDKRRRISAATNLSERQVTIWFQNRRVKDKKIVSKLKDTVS
In assay [16] the target is HOXD13 (Homo sapiens, UniProt P35453 263-343, T313A).
Chain of HOXD13 (Homo sapiens, UniProt P35453 263-343, T313A) (P35453 263-343 T313A): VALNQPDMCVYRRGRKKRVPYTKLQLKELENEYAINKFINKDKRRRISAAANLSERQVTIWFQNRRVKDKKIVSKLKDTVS
For assay [17], the target named is HOXC10 (Homo sapiens, UniProt Q9NYD6 254-340, K271E).
Chain of HOXC10 (Q9NYD6 254-340 K271E): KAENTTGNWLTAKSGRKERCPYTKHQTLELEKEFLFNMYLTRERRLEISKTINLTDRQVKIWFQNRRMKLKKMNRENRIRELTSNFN
The target of assay [18] is PITX2 (Homo sapiens, UniProt Q99697 72-157).

The values that follow come from article PMC11006913.

Chain of SHOX (Homo sapiens, UniProt O15266 103-189) (O15266 103-189): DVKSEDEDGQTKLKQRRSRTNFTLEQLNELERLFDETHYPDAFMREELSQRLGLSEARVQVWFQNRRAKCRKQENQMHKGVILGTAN
Chain of SHOX (Homo sapiens, UniProt O15266 103-189, R173C) (O15266 103-189 R173C): as the sequence (O15266 103-189) above, with R71C counted along it
Chain of VAX1 (Homo sapiens, UniProt Q5SQQ9 86-172, K157R) (Q5SQQ9 86-172 K157R): as the sequence (Q5SQQ9 86-172) above, with K72R counted along it
Chain of ALX3 (Homo sapiens, UniProt O95076 139-225, N203S) (O95076 139-225 N203S): as the sequence (O95076 139-225) above, with N65S counted along it
Chain of ALX3 (Homo sapiens, UniProt O95076 139-225, L168Q) (O95076 139-225 L168Q): as the sequence (O95076 139-225) above, with L30Q counted along it
Chain of ALX3 (Homo sapiens, UniProt O95076 139-225, N203Q) (O95076 139-225 N203Q): as the sequence (O95076 139-225) above, with N65Q counted along it
Chain of ALX1 (Homo sapiens, UniProt Q15699 118-204, L144R) (Q15699 118-204 L144R): as the sequence (Q15699 118-204) above, with L27R counted along it
Chain of ALX1 (Homo sapiens, UniProt Q15699 118-204, L144V) (Q15699 118-204 L144V): as the sequence (Q15699 118-204) above, with L27V counted along it

In the case of CAGCCGCG, the binding signal in assay [1] is 7.08 upbm affinity estimate (log intensity, higher = more binding, comparable within an allelic series); in [2], 6.48 upbm affinity estimate (log intensity, higher = more binding, comparable within an allelic series); in assay [3], 7.74 upbm affinity estimate (log intensity, higher = more binding, comparable within an allelic series); in [4] it was 7.07 upbm affinity estimate (log intensity, higher = more binding, comparable within an allelic series); in [5], 6.44 upbm affinity estimate (log intensity, higher = more binding, comparable within an allelic series); in assay [6], 7.7 upbm affinity estimate (log intensity, higher = more binding, comparable within an allelic series). For the same sequence, the binding signal was 7 upbm affinity estimate (log intensity, higher = more binding, comparable within an allelic series) in [7]; 7.68 upbm affinity estimate (log intensity, higher = more binding, comparable within an allelic series) in assay [8]; 7.67 upbm affinity estimate (log intensity, higher = more binding, comparable within an allelic series) in [9]; 7.24 upbm affinity estimate (log intensity, higher = more binding, comparable within an allelic series) in assay [10]; 6.47 upbm affinity estimate (log intensity, higher = more binding, comparable within an allelic series) in assay [11]; 7.74 upbm affinity estimate (log intensity, higher = more binding, comparable within an allelic series) in [12]. Moreover, the binding signal in assay [13] is 7.13 upbm affinity estimate (log intensity, higher = more binding, comparable within an allelic series).
In the case of CCGCGCCA, the binding signal is 7.12 upbm affinity estimate (log intensity, higher = more binding, comparable within an allelic series) in [1] and 7.11 upbm affinity estimate (log intensity, higher = more binding, comparable within an allelic series) in assay [4].
Consider CCGCGGCC, for which the binding signal in [1] is 7.18 upbm affinity estimate (log intensity, higher = more binding, comparable within an allelic series); in assay [4], 7.17 upbm affinity estimate (log intensity, higher = more binding, comparable within an allelic series).
GCCGGGGA: the binding signal is 7.02 upbm affinity estimate (log intensity, higher = more binding, comparable within an allelic series) in assay [1] and 7.11 upbm affinity estimate (log intensity, higher = more binding, comparable within an allelic series) in assay [4].
Turning to AGCCGCCG, the binding signal is 7.12 upbm affinity estimate (log intensity, higher = more binding, comparable within an allelic series) in assay [1]; 9.48 upbm affinity estimate (log intensity, higher = more binding, comparable within an allelic series) in assay [14]; 7.19 upbm affinity estimate (log intensity, higher = more binding, comparable within an allelic series) in [4]; 9.52 upbm affinity estimate (log intensity, higher = more binding, comparable within an allelic series) in assay [15]; 9.57 upbm affinity estimate (log intensity, higher = more binding, comparable within an allelic series) in assay [16].
On to CTCCTCCC, for which the binding signal is 7.03 upbm affinity estimate (log intensity, higher = more binding, comparable within an allelic series) in assay [1] and 7.12 upbm affinity estimate (log intensity, higher = more binding, comparable within an allelic series) in [4].
Regarding CAACCAGC, the binding signal in assay [1] is 7.2 upbm affinity estimate (log intensity, higher = more binding, comparable within an allelic series); in [4], 7.18 upbm affinity estimate (log intensity, higher = more binding, comparable within an allelic series).
For GCCCAAGC, the binding signal in assay [1] is 7.26 upbm affinity estimate (log intensity, higher = more binding, comparable within an allelic series); in [4] it was 7.23 upbm affinity estimate (log intensity, higher = more binding, comparable within an allelic series).
As to AAGGCTCC, the binding signal was 7.08 upbm affinity estimate (log intensity, higher = more binding, comparable within an allelic series) in assay [1] and 7.1 upbm affinity estimate (log intensity, higher = more binding, comparable within an allelic series) in [4].
In the case of TCGCGCGA, the binding signal was 7.38 upbm affinity estimate (log intensity, higher = more binding, comparable within an allelic series) in assay [1] and 7.28 upbm affinity estimate (log intensity, higher = more binding, comparable within an allelic series) in assay [4].
GCCAGGGA: the binding signal was 7.22 upbm affinity estimate (log intensity, higher = more binding, comparable within an allelic series) in assay [1] and 7.13 upbm affinity estimate (log intensity, higher = more binding, comparable within an allelic series) in assay [4].
In the case of CCCACTCG, the binding signal in assay [1] was 7.04 upbm affinity estimate (log intensity, higher = more binding, comparable within an allelic series); in [4], 7.12 upbm affinity estimate (log intensity, higher = more binding, comparable within an allelic series).
Turning to AGCCACCG, the binding signal is 7.07 upbm affinity estimate (log intensity, higher = more binding, comparable within an allelic series) in assay [1]; 9.53 upbm affinity estimate (log intensity, higher = more binding, comparable within an allelic series) in assay [14]; 7.05 upbm affinity estimate (log intensity, higher = more binding, comparable within an allelic series) in [4]; 9.56 upbm affinity estimate (log intensity, higher = more binding, comparable within an allelic series) in assay [15]; 9.66 upbm affinity estimate (log intensity, higher = more binding, comparable within an allelic series) in [16].
For the sequence CCACCTCG, the binding signal was 7.13 upbm affinity estimate (log intensity, higher = more binding, comparable within an allelic series) in assay [1] and 7.18 upbm affinity estimate (log intensity, higher = more binding, comparable within an allelic series) in assay [4].
Turning to CGGGGCCA, the binding signal in [1] was 6.97 upbm affinity estimate (log intensity, higher = more binding, comparable within an allelic series); in assay [4], 7.1 upbm affinity estimate (log intensity, higher = more binding, comparable within an allelic series).
As to AGGGCAGC, the binding signal in assay [1] is 6.98 upbm affinity estimate (log intensity, higher = more binding, comparable within an allelic series); in assay [14], 9.54 upbm affinity estimate (log intensity, higher = more binding, comparable within an allelic series); in [4] it was 7.18 upbm affinity estimate (log intensity, higher = more binding, comparable within an allelic series); in assay [15], 9.49 upbm affinity estimate (log intensity, higher = more binding, comparable within an allelic series); in assay [16], 9.66 upbm affinity estimate (log intensity, higher = more binding, comparable within an allelic series).
On to CGCAGCCG, for which the binding signal is 7.02 upbm affinity estimate (log intensity, higher = more binding, comparable within an allelic series) in assay [1] and 7.12 upbm affinity estimate (log intensity, higher = more binding, comparable within an allelic series) in [4].
On to CCAAACGG, for which the binding signal was 7.11 upbm affinity estimate (log intensity, higher = more binding, comparable within an allelic series) in assay [1] and 7.21 upbm affinity estimate (log intensity, higher = more binding, comparable within an allelic series) in assay [4].
Consider AGTTTATG, for which the binding signal in assay [1] is 8.25 upbm affinity estimate (log intensity, higher = more binding, comparable within an allelic series); in [14], 10.7 upbm affinity estimate (log intensity, higher = more binding, comparable within an allelic series); in [15], 11.9 upbm affinity estimate (log intensity, higher = more binding, comparable within an allelic series); in assay [17] it was 11.1 upbm affinity estimate (log intensity, higher = more binding, comparable within an allelic series); in assay [16] it was 11.5 upbm affinity estimate (log intensity, higher = more binding, comparable within an allelic series).
Regarding CTGAGGCA, the binding signal was 7.29 upbm affinity estimate (log intensity, higher = more binding, comparable within an allelic series) in assay [1] and 7.31 upbm affinity estimate (log intensity, higher = more binding, comparable within an allelic series) in assay [4].
Consider CCAGAGGC, for which the binding signal in assay [1] is 7.17 upbm affinity estimate (log intensity, higher = more binding, comparable within an allelic series); in [4], 7.18 upbm affinity estimate (log intensity, higher = more binding, comparable within an allelic series).
CTCCGAAC: the binding signal is 7.18 upbm affinity estimate (log intensity, higher = more binding, comparable within an allelic series) in [1] and 7.23 upbm affinity estimate (log intensity, higher = more binding, comparable within an allelic series) in assay [4].
For GGACGTCC, the binding signal in assay [1] is 7.52 upbm affinity estimate (log intensity, higher = more binding, comparable within an allelic series); in assay [3] it was 7.88 upbm affinity estimate (log intensity, higher = more binding, comparable within an allelic series); in [4], 7.3 upbm affinity estimate (log intensity, higher = more binding, comparable within an allelic series); in assay [6], 7.9 upbm affinity estimate (log intensity, higher = more binding, comparable within an allelic series); in assay [7], 7.88 upbm affinity estimate (log intensity, higher = more binding, comparable within an allelic series); in [8], 7.79 upbm affinity estimate (log intensity, higher = more binding, comparable within an allelic series). Besides, the binding signal in assay [9] is 7.85 upbm affinity estimate (log intensity, higher = more binding, comparable within an allelic series); in [10], 7.46 upbm affinity estimate (log intensity, higher = more binding, comparable within an allelic series); in assay [12], 7.79 upbm affinity estimate (log intensity, higher = more binding, comparable within an allelic series); in assay [13], 7.64 upbm affinity estimate (log intensity, higher = more binding, comparable within an allelic series).
As for TATTAGGA, the binding signal in [1] is 10.1 upbm affinity estimate (log intensity, higher = more binding, comparable within an allelic series); in [18], 9.87 upbm affinity estimate (log intensity, higher = more binding, comparable within an allelic series).
Turning to CCAGTTTA, the binding signal in assay [1] was 8.2 upbm affinity estimate (log intensity, higher = more binding, comparable within an allelic series); in [4], 7.55 upbm affinity estimate (log intensity, higher = more binding, comparable within an allelic series).
For GGCCAGAC, the binding signal in assay [1] is 7.3 upbm affinity estimate (log intensity, higher = more binding, comparable within an allelic series); in assay [4], 7.26 upbm affinity estimate (log intensity, higher = more binding, comparable within an allelic series).
Regarding CCGAAGCG, the binding signal in assay [1] was 7.16 upbm affinity estimate (log intensity, higher = more binding, comparable within an allelic series); in [4], 7.24 upbm affinity estimate (log intensity, higher = more binding, comparable within an allelic series).
